Source: the supplement of paper PMC10127200
Where a name gives a salt, the structure may show the parent alone.

Key:
Assay in all cases: Euclidean distance of Cell Painting phenotypic profile (signed KS, 77 features) to DMSO centroid (dimensionless distance); 5 or 10 uM (library dependent); higher = stronger phenotypic change vs DMSO (phenoactivity)
Settings in all cases: 48 h
786-O = tested on: 786-O
Outline: (§1)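 Five cancer lines, together with a healthy fibroblast line, received library compounds for 48 h at a library-dependent 10 or 5 uM and 0.1% DMSO final. Harmony then derived 77 features from confocal 20X images (9 fields/well) of the stained cells, scoring each as a signed Kolmogorov-Smirnov statistic against same-plate vehicle wells. After plate-position correction, correlation weighting and replicate averaging at the top dose, phenoactivity was taken as each profile's Euclidean distance to the median vehicle profile.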

A549 = tested on: A549
Outline: as §1

DU145 = tested on: DU145
Outline: as §1

FB = tested on: FB
Outline: as §1

HEPG2 = tested on: HEPG2
Outline: as §1

OVCAR4 = tested on: OVCAR4
Outline: as §1

Row | Compound | Euclidean distance (786-O) | Euclidean distance (A549) | Euclidean distance (DU145) | Euclidean distance (FB) | Euclidean distance (HEPG2) | Euclidean distance (OVCAR4)
1 | CNCCC(Oc1ccc(C(F)(F)F)cc1)c1ccccc1 (configuration not stated) [Fluoxetine HCl] | 0.84 | 1.16 | 1.21 | 1.78 | 1.35 | 1.71
2 | Oc1ccc([C@H]2COc3cc(O)ccc3C2)cc1 [Equol] | 1.09 | 1.52 | 1.04 | 1.35 | 0.768 | 1.72
3 | CC(O)(P(=O)(O)O)P(=O)(O)O [Etidronate] | 1.27 | 1.25 | 1.1 | 1.04 | 0.55 | 1.15
4 | O=C(O)c1ccccc1O [Salicylic acid] | 0.877 | 0.32 | 0.898 | 0.648 | 0.308 | 1.08
5 | Cc1coc2c1C(=O)C(=O)c1c-2ccc2c(C)cccc12 [Tanshinone I] | 1.41 | 0.593 | 1.07 | 1.35 | 1.25 | 1.18
6 | CC(C)(C)NCC(O)COc1cccc2c1CCC(=O)N2 (configuration not stated) [Carteolol HCl] | 1.14 | 0.612 | 0.836 | 1.22 | 0.541 | 2.01
7 | NCCc1ccc(O)c(O)c1 [Dopamine HCl] | 1.84 | 0.481 | 0.944 | 1.26 | 0.844 | 3.26
8 | Cn1nnc(-c2ccc(-c3ccc(N4C[C@H](COP(=O)(O)O)OC4=O)cc3F)cn2)n1 [Tedizolid Phosphate] | 0.75 | 0.64 | 0.82 | 0.929 | 0.638 | 0.87
9 | COc1ccc(S(=O)(=O)N(C(C)=O)c2ccccc2/C=C/c2cc[n+]([O-])cc2)cc1 | 2.93 | 2.94 | 4.01 | 2.75 | 3.08 | 2.97
10 | CNC(=O)[C@H](Cc1c[nH]c2ccccc12)NC(=O)[C@@H](CC(=O)NO)CC(C)C [Ilomastat (GM6001. Galardin)] | 1.02 | 1.06 | 1.22 | 0.836 | 0.633 | 1.3
11 | CCN(CC)CCNC(=O)c1cc(Cl)c(N)cc1OC [Metoclopramide HCl] | 0.662 | 0.513 | 0.62 | 0.54 | 0.614 | 0.647
12 | CNS(=O)(=O)C[C@H]1CC[C@H](N(C)c2[nH]cnc3nccc2-3)CC1 | 1.06 | 0.94 | 1.61 | 1.3 | 0.907 | 0.949
13 | O=C(NCCCNc1nc(Nc2cccc(NC(=O)N3CCCC3)c2)ncc1I)c1cccs1 | 2.35 | 4.29 | 3.26 | 3.8 | 2.12 | 4.44
14 | O=c1[nH]cnc2nc[nH]c12 [Hypoxanthine] | 1.19 | 1.2 | 1.16 | 1.66 | 0.856 | 2.43
15 | CCCCCCCCCCCCCCCCOc1nc2ccc(C)cc2c(=O)o1 [Cetilistat] | 1 | 1.33 | 0.996 | 0.737 | 0.864 | 0.764
16 | COc1cc2nc(N3CCCN(C)CC3)nc(NC3CCN(Cc4ccccc4)CC3)c2cc1OC | 4.16 | 3.99 | 3.51 | 4.73 | 4.64 | 3.6

Row | Compound | Euclidean distance (786-O) | Euclidean distance (A549) | Euclidean distance (DU145) | Euclidean distance (FB) | Euclidean distance (HEPG2) | Euclidean distance (OVCAR4)
17 | O=C(Oc1cc(S(=O)(=O)c2ccccc2)ccc1[N+](=O)[O-])c1ccc(Cl)cc1 | 1.76 | 1.8 | 1.4 | 1.14 | 1.96 | 1.27
18 | Cc1ccc2nc(NCCN)c3ncc(C)n3c2c1 | 0.585 | 1.64 | 1.21 | 1.55 | 2.99 | 1.57
19 | Cc1cc(C)c2c(c1)[C@@H](N(Cc1cc(C(F)(F)F)cc(C(F)(F)F)c1)c1nnn(C)n1)CCCN2C[C@H]1CC[C@H](C(=O)O)CC1 | 1.71 | 1.7 | 1.3 | 1.05 | 1.05 | 1.25
20 | CN1CCc2c(c3ccccc3n2Cc2ccccc2)C1 [Mebhydrolin napadisylate] | 1.27 | 1.06 | 0.544 | 1.03 | 1.31 | 1.49
21 | O=C(O)CCC(=O)c1ccc(-c2ccccc2)cc1 [Fenbufen] | 0.582 | 1.6 | 0.988 | 0.916 | 0.887 | 1.11
22 | S=C(NCc1ccc2c(c1)OCO2)N1CCN(c2ncnc3c2oc2ccccc23)CC1 [Amuvatinib (MP-470)] | 1.2 | 1.72 | 1.25 | 1.07 | 2.14 | 1.2
23 | C=CCc1ccc(O)c(OC)c1 [Eugenol] | 0.982 | 1.21 | 0.897 | 0.958 | 0.497 | 1.51
24 | O=C(Nc1ccccc1Br)N[C@@H]1CCN(c2ccc(C(F)(F)F)cn2)C1 | 0.896 | 0.999 | 0.688 | 0.9 | 0.544 | 1.21
25 | C/C=C\c1ccc(OC)cc1 [cis-Anethole] | 0.571 | 0.784 | 0.864 | 0.765 | 0.671 | 1.2
26 | Cc1cc(C(=O)Nc2nc3cccc(Cl)c3n2[C@@H]2CCCCN(C(=O)/C=C/CN(C)C)C2)ccn1 [Nazartinib (EGF816. NVS-816)] | 1.87 | 1.93 | 1.67 | 3.18 | 2.99 | 1.9
27 | CC(C)NNC(=O)c1ccncc1 [Iproniazid] | 1.02 | 0.606 | 0.811 | 1.08 | 0.379 | 1.18
28 | CC1(C)O[C@@H]2C[C@H]3[C@@H]4CCC5=CC(=O)CC[C@]5(C)[C@@]4(F)[C@@H](O)C[C@]3(C)[C@]2(C(=O)CCl)O1 [Halcinonide] | 1.46 | 2.25 | 2.18 | 2 | 0.493 | 1.78
29 | CC[C@H](CO)Nc1nc(NCc2ccccc2)c2ncn(C(C)C)c2n1 [Roscovitine (Seliciclib.CYC202)] | 2.13 | 2.16 | 1.28 | 1.32 | 1.82 | 1.84
30 | Nc1ccccc1NC(=O)c1ccc(CNc2nccc(-c3cccnc3)n2)cc1 [Mocetinostat (MGCD0103)] | 3.18 | 3.33 | 2.95 | 3.48 | 3.36 | 3.38
31 | C[C@H]1O[C@@H](Oc2c(-c3cc(O)c(O)c(O)c3)oc3cc(O)cc(O)c3c2=O)[C@@H](O)[C@@H](O)[C@@H]1O [Myricitrin] | 1.28 | 0.726 | 1.03 | 1.54 | 0.535 | 0.952
32 | CC(=O)Nc1ccc(CC(=O)O)cc1 [Actarit] | 1.12 | 0.862 | 0.902 | 1.09 | 0.464 | 0.872
